From ChEMBL document CHEMBL3433997, “St. Jude Leishmania screening dataset” (2016)

Key:
Assay type in all cases: functional
[1] = biological target: Solute carrier family 2, facilitated glucose transporter member 1 (Homo sapiens) (UniProt P11166); assay: ST_JUDE_LEISH: Cytotoxicity at 2uM final concentration against transgenic Leishmania Mexicana promastigotes LmGLUT1 that are glucose transport deficient and complemented with the human glucose transporter GLUT1. Activity is measured by DNA content using SYBR green in vitro
Sequence of Solute carrier family 2, facilitated glucose transporter member 1 (Homo sapiens) (P11166 whole entry): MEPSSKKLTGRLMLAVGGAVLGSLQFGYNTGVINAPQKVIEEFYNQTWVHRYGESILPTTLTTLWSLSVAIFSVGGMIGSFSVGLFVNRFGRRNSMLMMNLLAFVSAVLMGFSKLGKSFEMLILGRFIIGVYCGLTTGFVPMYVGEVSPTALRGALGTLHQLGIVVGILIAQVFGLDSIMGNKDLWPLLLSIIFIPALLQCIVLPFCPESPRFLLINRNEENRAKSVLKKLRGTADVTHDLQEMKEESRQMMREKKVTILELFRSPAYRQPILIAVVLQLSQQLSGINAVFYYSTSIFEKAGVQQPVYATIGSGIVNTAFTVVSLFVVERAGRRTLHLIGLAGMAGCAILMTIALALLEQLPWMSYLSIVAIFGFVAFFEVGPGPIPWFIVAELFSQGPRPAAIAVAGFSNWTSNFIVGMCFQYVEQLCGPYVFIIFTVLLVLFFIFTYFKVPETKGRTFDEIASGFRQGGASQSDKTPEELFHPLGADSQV

[2] = biological target: Hexose transporter 1 (Plasmodium falciparum) (UniProt O97467); assay: ST_JUDE_LEISH: Cytotoxicity at 2uM final concentration against transgenic Leishmania Mexicana promastigotes LmPfHT that are glucose transport deficient and complemented with the Plasmodium falciparum hexose transporter. Activity is measured by DNA content using SYBR green in vitro
[3] = biological target: Glucose transporter (Leishmania mexicana) (UniProt O61059); assay: ST_JUDE_LEISH: Cytotoxicity at 2uM final concentration against transgenic Leishmania Mexicana promastigotes LmGT2 that are glucose transport deficient and complemented with the L. Mexicana glucose transporter 2. Activity is measured by DNA content using SYBR green in vitro

Row | Compound | inhibition [1] | inhibition [2] | inhibition [3]
1 | O=C(Nc1ccc(Cn2ncc(N3CCCNCC3)c(Cl)c2=O)cc1)Nc1ccc(F)cc1[N+](=O)[O-] | 10.2% | 11.4% | 5.42%
2 | COc1ccc(NC(=O)c2ccc(Br)c(C)c2)cc1N1CCN(CCCCc2ccccc2)CC1 | 1.19% | 0.21% | 0.85%
3 | COc1cccc(CN2CCCC(OC(c3ccccc3)c3ccccc3)C2)c1O (stereo unspecified) | 1% | -1.82% | 0.05%
4 | O=[N+]([O-])c1cccc(CNCC2CCN(CC3CCCCC3)CC2)c1 | -0.61% | 3.2% | 2.98%
5 | CCCCCCNCc1c(O)ccc2c(CNCCCCCC)c(O)ccc12 | -0.62% | -0.78% | 0.36%
6 | CCCc1cc(Cc2cnc(N)nc2N)ccc1OCCCCCC(=O)OCC | 1.31% | -1.27% | -2.01%
7 | Cc1[nH]c(C)c(-c2ccc(-c3ccc4c(c3)OCO4)nc2)c(=O)c1Br | 0.29% | 1.09% | 0.07%
8 | Cc1cccc2nc(-c3cccc(-c4cccc(NC(=O)c5cccnc5Cl)c4)c3)[nH]c12 | 1.25% | 2.51% | 3.23%
9 | Cc1cccc2nc(-c3ccc(-c4ccc(CN5CCCCC5)cc4)s3)[nH]c12 | 4.61% | 2.36% | 3.32%
10 | CCCCN(CCCC)Cc1cc(N(C)c2ccc([N+](=O)[O-])cn2)ccc1O | 2.39% | -0.26% | 1.69%
11 | CCC[C@@H]([C@@H](CC1CCCCC1)C(=O)N[C@@H](CCOC(=O)NCC)C(=O)Nc1nccs1)N(O)C=O | 8.61% | 10.3% | 9.7%
12 | c1ccc(C2CCC(N3CCC(N4CCN(c5ccccc5)CC4)CC3)CC2)cc1 (stereo unspecified) | 5.35% | 7.92% | 8.3%
